Screens as filed in PubChem.
TGFb SMAD3 inh: blocks TGF-b signaling; AID 588855; 1.2% of 410,000 active; HepG2 CAGA-GFP TGF-b/SMAD3 reporter, GFP fluorescence, 18 h; TGF-beta stimulated, 500 pg/mL final; Potency, µM (highest dose often 46.1 µM), for the others: at the highest dose activity, negative = inhibition, actives largely listed as inhibitors; also: % is scaled to controls: 0 for no effect and ±100 for the full control effect; nearly all actives have a fitted effect of over 65% in size
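Using HEPG2 CAGA-GFP reporter cells at 1000 cells/well, we pinned test compounds, stimulated with recombinant TGF-beta (500 pg/mL final) and measured total well GFP after 18 h.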
HepG2 tox: HepG2 cytotoxicity, counter-screen for TGF-b inhibitors; HepG2 CAGA-GFP viability, ATP luminescence, 18 h; Potency, µM (highest dose often 46.1 µM), inactives show at the top dose activity change, negative = cytotoxicity, actives largely listed as cytotoxic; 0.76% of 410,000 active
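HepG2 CAGA-GFP cells (1000/well, DMEM with 1% FBS) received compound, then TGF-beta at 500 pg/mL final, and were incubated 18 hours at 37 degrees C. Viability was read by CellTiter-Glo luminescence. Media-only wells were set as complete cell-killing and DMSO as no toxicity.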
HT1080 IDH1KD tx: kills HT-1080 cells with IDH1 knockdown | HT-1080 IDH1 knockdown viability, ATP luminescence, 48 h | Potency, µM (series often up to 46.1 µM), without a hit: at the highest dose activity, negative = toxicity, most hits filed as cytotoxic | AID 686971 | 2% of 360,000 active;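 also: 0% = DMSO wells and -100% = cell-free medium wells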
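Knockdown cells (IDH1KD HT-1080) received compounds 2 h after plating at 750 cells/well and were kept 48 h at 37 °C in 5% FBS RPMI. A CellTiter-Glo luminescence read gave % activity for curve fitting.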
ATXN viability: cell viability loss in ATXN counter-screen; S2 cells (HEK-293 line with an ATXN2-luciferase reporter) viability, CellTiter-Fluor protease fluorescence, 24 h; Potency, µM (titrated, usually from 56.7 µM), hits mostly cytotoxic; 0.49% of 400,000 active; AID 651635; also: nearly all actives have a fitted effect of over 40% in size
ATXN2 expr inh: inhibitors of ATXN2 expression; 0.72% of 360,000 active; HEK-293 ATXN2-luciferase reporter, luminescence, 24 h; Potency, µM (top dose mostly 57 µM), without a hit: top-dose activity change, negative = inhibition, most hits filed as inhibitors; AID 1745845; also: % is scaled to controls: 0 for no effect and ±100 for the full control effect; nearly all actives have a fitted effect of over 55% in size
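ATXN2-luciferase reporter cells (luciferase flanked by upstream and downstream ATXN2 gene portions) were treated 24 h at 37 °C with compounds at up to 57 uM. SteadyGlo luminescence gave expression; GF-AFC fluorescence gave viability.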
HT1080-NT tox: kills 2HG-producing HT-1080-NT fibrosarcoma cells | HT-1080-NT fibrosarcoma viability, CellTiter-Glo ATP luminescence, 48 h | Potency, µM (highest dose often 46.1 µM), inactives show at the top dose activity, negative = less viability, usual class: cytotoxic | 1.6% of 360,000 active | AID 686970;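 also: NT is the 2HG producing partner of a matched IDH1 knockdown line; 0% = DMSO-treated cells and -100% = media-only wells without cells; nearly all actives have a fitted effect of over 55% in size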
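HT-1080-NT fibrosarcoma cells (2HG-overproducing), 750 cells/well in RPMI with 5% FBS, dosed after 2 h and incubated 48 h at 37C. CellTiter-Glo luminescence normalized to DMSO and no-cell wells; concentration-response curves fitted and classed.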
Active calls of the source: *; i = inactive; ? = inconclusive; · = no result shown. Only some compounds are listed: those with a hit (about 3.8% of all), similar ones and a draw of the others. Calls follow the shape of the dose curve; as a rule, active = well fitted curve in the direction sought with a large enough effect; inconclusive = small, poorly fitted or top-dose-only effect, or another doubt; inactive = no such curve, though single readings can be large; an effect the other way counts as inactive or inconclusive. Potency is read from the fitted curve at half-maximal effect.

SMILES	TGFb SMAD3 inh	HepG2 tox	HT1080 IDH1KD tx	ATXN viability	ATXN2 expr inh	HT1080-NT tox
O=C1C=CC(=O)N1Cc1ccccc1	?	-78%	18µM*	?	?	2.6µM*
CC1=CC(C)C(/C=N/N=C(N)N)C(C)C1 (stereo unspecified)	?	25%	16µM*	i	-24%	?
CCOC(=O)Cn1cc(/C=C/[N+](=O)[O-])c2ccccc21	16µM*	-72%	?	·	·	?
CCN(CC)c1cc2c(cc1F)c(=O)c(S(=O)(=O)c1ccc(OC)cc1)cn2Cc1ccccc1	?	-25%	·	·	·	·
CCc1ccccc1NC(=O)c1sc2nc(C)cc(COC)c2c1N	24%	2%	·	·	·	·
COc1ccc(CCNC(=O)c2nc(-c3ccc(Cl)cc3)n3c2CCCCC3)c(OC)c1	8.9µM*	-25%	·	?	?	·
O=[N+]([O-])c1ccc(Sc2ncccn2)c([N+](=O)[O-])c1	?	20µM*	13µM*	?	?	29µM*
CCOC(=S)SCC(=O)N1CCc2cc(OC)ccc2C1C1C(=O)CCCC1=O (stereo unspecified)	?	-1%	23µM*	i	1%	?
O=C(NCc1ccccc1)C1Cc2c(-c3ccc4c(c3)OCO4)ccnc2O1 (stereo unspecified)	-19%	-2%	0.41µM*	?	0%	?
COc1ccc(NC(=O)c2c(C)oc3ccc(O)c(CN4CCCC(C)C4)c23)cc1Cl (stereo unspecified)	·	11µM*	·	·	·	·
COc1ccc(-n2nnnc2/C=C\Nc2ccccc2C(=O)c2ccccc2)cc1	9%	-5%	5.2µM*	?	-14%	5.8µM*
CCCOC(=O)c1ccc(-c2c(C)noc2-c2ccc(OC)cc2O)o1	16µM*	13µM*	?	i	-17%	-35%
CCN(CC)CCCNC1=C(Cl)C(=O)c2ccccc2C1=O	4.5µM*	3.2µM*	21µM*	24µM*	?	?
CN1/C(=C\C=O)C(C)(C)c2ccccc21	-4%	-10%	-10%	i	-27%	3%
CS(=O)(=O)c1ccc(C(=O)OCc2nnc(-c3ccc(Cl)cc3)o2)cc1[N+](=O)[O-]	?	-83%	18µM*	·	?	?
CCCN(CCC)C(=O)CSc1nc2n[nH]c(C)c2c(=N)n1-c1ccc(OC)cc1	-9%	-3%	-23%	i	-11%	-18%
CCCCn1c(/N=C/c2ccccc2NS(=O)(=O)c2ccc(C)cc2)nc2ccccc21	16µM*	-4%	-24%	i	8%	-19%
CCN1C(=O)CC(CC(=O)N2CCCCC2c2nccs2)(c2ccccc2C)C1=O (stereo unspecified)	·	·	·	i	·	·
CN(C)c1ccc(C(=O)N2CCCC(Cn3cc(C(=O)N4CCCC4)nn3)C2)cc1 (stereo unspecified)	·	·	·	i	·	·
c1ccc(CNc2nc(NCC3CC3)nc3cc(-c4ccccc4)sc23)cc1	?	-93%	?	?	?	23µM*
CCOC(=O)C1CCCC(NS(=O)(=O)c2ccc(NC(C)=O)cc2)C1 (stereo unspecified)	11µM*	-13%	1%	i	4%	-2%
O=C(NCC1(N2CCCCC2)CCCC1)c1cnn(-c2nccc(-c3cccs3)n2)c1C1CC1	·	·	·	i	·	·
CC(C)(C)c1ccc(S(=O)(=O)Nc2ccc(C(O)(C(F)(F)F)C(F)(F)F)cc2)cc1	13µM*	20µM*	21µM*	18µM*	?	18µM*
Cc1ccc(C(=O)Nc2nc(-c3ccccn3)cs2)s1	?	-8%	?	i	?	-28%
Cc1cc(C)c(NC(=O)CCn2c(=O)c3cccn3c3ccccc32)c(C)c1	-12%	-23%	·	·	·	·
SMILES	TGFb SMAD3 inh	HepG2 tox	HT1080 IDH1KD tx	ATXN viability	ATXN2 expr inh	HT1080-NT tox
CCCOc1ccc(-c2nonc2NC(=O)c2oc3ccc(C)cc3c2C)cc1OCCC	0%	-5%	·	i	-6%	·
Cn1cc(-c2[nH]c3cc(NC(=O)[C@H](N)C4CCCCC4)cc4c3c2C=NNC4=O)cn1	·	·	·	·	1.1µM*	·
COc1ccc(Cl)cc1-c1cc(C(=O)NCc2cccc(Cl)c2)[nH]n1	?	-24%	?	?	?	?
Brc1ccc2c(c1)-c1ccccc1C1=NCCN12	16µM*	-2%	16µM*	?	·	23µM*
CC(CC(=O)Nc1ccc(Cl)c(S(=O)(=O)N2CCOCC2)c1)c1ccccc1 (stereo unspecified)	?	0%	-13%	?	-29%	18µM*
Cc1cc(F)ccc1N1CCC(N2CCN(C(C)C)C(CCO)C2)CC1 (stereo unspecified)	-22%	-42%	-10%	i	-7%	-3%
CCc1sc(C(=O)Nc2nc(-c3ccccn3)cs2)cc1C	-16%	-2%	?	i	25µM*	-22%
CC[C@]12c3[nH]c4cc(CCC(=O)N(C)C)ccc4c3CCN1C(=O)[C@@H](CC(=O)NC/C=C(\C)CCC=C(C)C)C[C@@H]2C(=O)N1CCN(C(=O)C2CC2)CC1	?	-17%	-16%	?	-22%	0%
CC(C)[C@H]1COCCS(=O)(=O)N1Cc1cccc([N+](=O)[O-])c1	-6%	-37%	·	·	·	·
CCC(=O)N(CC)C1=C(O)c2ccccc2C(=O)C1=O	-5%	-28%	?	·	-31%	-14%
CCC1CC=CC2C1C(=O)N(Cc1ccccc1)C2c1ccoc1 (stereo unspecified)	10µM*	-100%	·	·	·	·
O=C(/C=C/c1cccnc1)c1cccc(O)c1	?	-50%	?	·	?	21µM*
COc1ccccc1OCC(=O)N/N=C/C=C/c1ccc([N+](=O)[O-])o1	10µM*	-76%	?	?	?	-6%
COc1cccc(-n2c(=O)c3sc4ccccc4c3n(CC(=O)Nc3ccccc3OC)c2=O)c1	?	-18%	·	?	12%	·
Cc1ccc2[nH]c(C)c(/C=N/Nc3nc4ccccc4s3)c2c1	11µM*	-41%	?	i	-20%	?
